The full list was thinned out, with hits kept by preference.
Tgondii IFNg: blocks Toxoplasma gondii growth in the presence of IFN-gamma; hit rate 3.8% among 69,000; Toxoplasma gondii growth in IFN-gamma-treated host cells; stronger effect = lower value; activity change, negative = inhibition, % (no concentration beside the values); in the data active means activity change below about -70%, passing the limit was not always enough;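 further: host cells are HeLa cells infected with Toxoplasma gondii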
Numbers without * were called inactive; i = inactive; ! = not confirmed by another sample.

SMILES	Tgondii IFNg
CC(C)CN1C(=O)CCc2cc(NC(=O)c3cc(F)ccc3Cl)ccc21	-40
O=C(c1cccs1)N1CCCC(c2[nH]nc3nccnc23)C1 (centres undefined)	12
Cc1ccc2cc(C)c3nn(CCNC(=O)C4CSC(c5ccncc5)=N4)c(=O)n3c2c1 (centres undefined)	-110*
Cc1nc(-c2cccc(F)c2)sc1CCNC(=O)c1cccc(Br)c1	23
CCCC(NC(=O)Cc1c(C)oc2c1C(=O)CC(C)(C)C2)c1cccs1 (centres undefined)	10
Cc1ccc(CN2CCC(N(C)C)CC2C(=O)O)cc1 (centres undefined)	i
O=S(=O)(c1ccc2[nH]c3c(c2c1)CCCCCC3)N1CCCC1	248
CC(C)n1c(SCC(=O)O)nc2ccccc21	29
COCCNC(=O)C1CCCC12CCN(Cc1cn(C)nc1C)C2 (centres undefined)	3
COc1cccc(-n2cnc3ccccc32)n1	-90*
Cc1cccnc1CN1CCC2(CC1)CC(Nc1ncccn1)C2	-2
CN(Cc1ccc2c(c1)OCO2)Cc1nc(-c2cccnc2)no1	6
CC(C)N(C)[C@@H]1c2ccccc2[C@H]2CN(C(=O)N(C)C)C[C@H]21	-1
CCOC(=O)c1c(-c2ccccc2)noc1C(C)=O	20
COc1cc([C@@H]2c3cc4c(cc3[C@H](O)[C@H]3COC(=O)[C@H]23)OCO4)cc(OC)c1OC	-76*!
CC(C)C1CN(C(=O)c2cnn3cc(CCO)cnc23)CCCN1CC1CC1 (centres undefined)	6
CC(=O)NCCc1csc(C2CCCN(C(=O)/C=C/c3ccccc3Cl)C2)n1 (centres undefined)	-6
CN(C)C(=O)c1cccc(-c2ccc(C3[C@H]4CNC[C@@H]3N4S(=O)(=O)Cc3ccccc3)cc2)c1 (some centres undefined)	-13
CN(C)C(=O)N1CCN(c2ccc3ccc(C(=O)NCCc4ccccc4)cn23)CC1	-3
Cc1ccc2c(CC(=O)NCCC3CN(C)CCO3)coc2c1 (centres undefined)	0
Cc1ccc(C(=O)Nc2ccc(-c3nc(Cn4cccn4)c(C)o3)cc2)c(C)c1	-59
CC(C)(C)c1ccc(C(=O)/C=c2\[nH]c(=O)/c(=C\c3cccs3)s2)cc1	-102*
CC(=O)c1c(C)nc(-c2ccc(C(F)(F)F)cc2)nc1SCc1ccccc1	-78*
COc1ccc(-c2nc(Nc3ccc(C)cc3Cl)c3ccccc3n2)cc1	-12
COCCC(=O)N1CCn2cc(CN3CCCC3)nc2C1	-3
SMILES	Tgondii IFNg
COc1ccc(C(=O)N2CCN(CC(C)(C)CN3CCCC3)CC2)cc1	-6
Cc1nc2c(n1C)CN(C(=O)c1ccc(Cl)s1)CC2	24
Cc1ccc(C2(O)CCN(CCNC(=O)c3cc4c(s3)CCC4)CC2)cc1	-34
COc1ccc(-c2nc(Cn3c(=O)c4cccnc4n(-c4ccccc4)c3=O)c(C)o2)cc1OC	9
COc1ccc(S(=O)(=O)NCCc2csc(-c3ccc(F)cc3)n2)cc1OC	24
O=C(O)CSCCCC(=O)Nc1ccc(Br)cc1	-3
CS(=O)(=O)N1C[C@@H]2COC[C@@]2(CN2CCOCC2)C1	7
Cc1cc(C)n(Cc2nc(-c3ccc(NC(=O)C(C)(C)C)cc3)oc2C)n1	77
COc1ccccc1CNC(=O)CCC1N=C2c3ccccc3N=C(SCc3cccc(F)c3)N2C1=O (centres undefined)	-14
CC(C)NC(=O)Nc1ccc2c(c1)C(=O)N([C@@H](C)CO)C[C@@H](C)[C@H](CN(C)C(=O)C1CCCCC1)OCCCC[C@H](C)O2	333
COc1cccc(-c2nc(Cn3nnc(C(=O)Nc4cccc(Cl)c4C)c3C)c(C)o2)c1OC	-16
O=C(O)c1cc2ccccc2s1	-71*
CCC[C@H](NC(=O)[C@@H]1[C@H]2CCC[C@H]2CN1C(=O)[C@@H](NC(=O)[C@@H](NC(=O)c1cnccn1)C1CCCCC1)C(C)(C)C)C(=O)C(=O)NC1CC1	-74*
Cc1ccc(CN2CCC3O[C@H](COCC4CCOCC4)CCC32)o1 (some centres undefined)	5
OCCn1cc(-c2ccc3c(c2)CC/C3=N\O)c(-c2ccncc2)n1	-78*!
CCn1c(C)nc2cc(NC(=O)c3cnc(N4CCOCC4)nc3)ccc21	-8
CC12CCC3c4ccc(OC(=O)c5ccccc5)cc4CCC3C1CCC2O (centres undefined)	-53
Cc1cc(-c2cnc(C(C)C)nc2-c2ccc(CNC(=O)CCc3ccccc3)cc2)on1	76
CC1CC(C)(C)N2C(=O)C(=O)c3cc(OC(=O)c4ccccc4)cc1c32 (centres undefined)	-96*
COc1cc(NC(=O)Cn2ncc3c(N4CCC(C)CC4)ncnc32)cc(OC)c1OC	13
CCn1c(CC2CCNCC2)nn(Cc2noc(-c3ccccc3)n2)c1=O	-5
NC(=O)c1csc(N2CCCC(c3[nH]ncc3-c3ccc(F)cc3)C2)n1 (centres undefined)	8
CN(Cc1ccccc1)C(=O)c1cc2cccnc2n(Cc2ccccc2)c1=O	16
CC(C)CCNC(=O)c1nc(-c2cccc(F)c2)n2c1CCCCC2	-42
CC(C)NC(=O)c1ccc2ncnc(N3CCCCC3)c2c1	-10
SMILES	Tgondii IFNg
CCOC(=O)N1CCN(c2cc3cc(OC)ccc3oc2=O)CC1	12
C[C@H](Oc1cc(-c2cnn(C3CCNCC3)c2)cnc1N)c1c(Cl)ccc(F)c1Cl	3
O=C1Cc2cc(-c3ccc4c(c3)OCO4)ccc2N1	-75*
CCc1nc(Nc2ccc3c(c2)OCO3)c2nnn(Cc3ccccc3Cl)c2n1	-99*
CSc1sc(C(=O)Sc2ccc(Cl)cc2)cc1S(=O)(=O)C(C)C	-79*
COCCNc1c(C(=O)OC)c(=O)[nH]c2ccc(F)cc12	35
CC(C)CN1C(=O)CCc2cc(NC(=O)c3ccc4c(c3)OCO4)ccc21	-77*
O=C(c1ccoc1)N1CCOCC2(CCN(c3ncccn3)C2)C1 (centres undefined)	93
O=C(c1ccc2ncnc(N3CCCC3)c2c1)N1CCCC1	-38
Cn1c(=O)c(-c2nc(-c3cccc(F)c3)no2)c(O)c2ccccc21	44
Cc1cc(C)n(C(C)CC(=O)N[C@H]2C3CCCCC3[C@@H]2c2ccccc2)n1 (some centres undefined)	-2
CCOc1ccccc1-c1ccc2[nH]ncc2c1	-1
Cc1nn(-c2ccccc2)nc1C(=O)Nc1ccc2c(c1)OCCO2	7
Cc1nonc1NC(=O)CN1CCC(C2CC=CCN(Cc3ccc(F)cc3)C2=O)CC1 (centres undefined)	-3
Fc1ccc(-c2nc3n(c2-c2ccncc2)CCS3)cc1	-78*
CN1C[C@]23CN(C(=O)COc4ccccc4)C[C@@H](C[C@H]2S1(=O)=O)O3	-47
O=C1CCC(c2nc(C3CCN(Cc4ccsc4)CC3)no2)N1 (centres undefined)	-22
Cc1sc2ncnc(NCC3CCN(c4cnn(C)c(=O)c4)C3)c2c1C (centres undefined)	-44
COCCn1ccnc1C1CC(=O)Nc2cc(O)c(C)cc21 (centres undefined)	-1
CN1C[C@H](NC(=O)c2cccc(Cn3cccn3)c2)C[C@H]1CO	-42
O=c1[nH]c2cc3c(cc2cc1CNc1ccc(N2CCCCC2)cc1)CCC3	-99*
CNC(=O)[C@@H]1CC2CN(S(=O)(=O)c3ccccc3)CC2N1C(C)=O (some centres undefined)	31
CSc1ccc(C2c3[nH]c4ccccc4c3CCN2C(=O)c2cccc(F)c2)cc1 (centres undefined)	15
CN1C[C@H](NC(=O)Nc2ccccc2Oc2ccccc2)C[C@H]1CO	-7

Screening data as filed in PubChem.
